Sampled rows, rich in hits. Any-hit rate of the full collection: about 12%.
INS promoter inh = TRM-6 insulin promoter activity inhibition | TRM-6 cells (human fetal islet line), insulin promoter-eGFP reporter, imaging; reporter expression induced with tamoxifen | inhibition, % at 2 µM | 130,000 tested, 0.9% active;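 active = inhibition above the mean plus 3 SD, with well images judged a real hit on visual review, cut at about 60% in these data, passing the limit was not always enough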
Cl transport mod = modulates chloride dependent transport by human KCC2. KCC2 cells, thallium flux FluoZin-2 fluorescence. B-score of Tl+ flux slope (higher = more flux/activation; lower = inhibition) at 10 µM. 190,000 tested, 2.2% active. AID 1456;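 active = thallium flux slope and its plate-corrected score both differing from the plate sample mean at a set confidence after two filtering rounds, in either direction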;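 also: slope of fluorescence scaled to starting intensity during 10 to 20 s after thallium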
Insulin prom up = MIN6 insulin promoter up-regulation; MIN6 insulin promoter-GFP reporter, high-content imaging; hits give high values; z-score at 5 µM; 190,000 tested, 0.3% active;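 active = z-score above 3 at 5 µM with at least 500 cells counted in the well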
Lmaj promast = Leishmania major promastigote growth inhibition; Leishmania major promastigotes, resazurin fluorescence viability; 200,000 tested, 9% active; inhibition, % at 10 µM; in the data active = inhibition above about 50%;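 also: promastigotes grown with compound for 44 hours at 28 °C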
ROMK primary = human ROMK K+ channel modulation, primary screen. Tet-inducible ROMK, thallium flux fluorescence; actives lie on both sides. B-score at 10 µM. P48048. 130,000 tested, 2% active;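 active = signal ratio slope over the read window, or its plate-corrected B-score, at least 3 SD from the plate mean, either direction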;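 also: B-score of the F/F0 ratio slope over 7 to 12 s after thallium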
WT yeast gro inh = growth inhibition of WT yeast, mitochondrial fusion screen; 190,000 tested, 2.1% active; mitochondrial fusion phenotypic screen, WT strain; inhibition, % at 10 µM; in the data active = inhibition above about 58%; tested in S. cerevisiae
Large screens that a line does not name were inactive.

Cc1ccc(-c2nnn(CC(=O)N(c3ccccc3)C(C(=O)NC(C)(C)C)c3cccs3)n2)o1 (centres undefined)	none (no result: Insulin prom up, ROMK primary)
CCCn1c(NCc2cc(C)ccc2O)nc2ccccc21	Lmaj promast 77 (no result: Insulin prom up)
Cc1cc(C)cc(NC(=O)CSc2nnc(-c3ccccc3Br)o2)c1	none (no result: Cl transport mod)
CCOC(=O)C1=C(c2ccccc2)N=C2SCC(=O)N2C1c1ccc2c(c1)OCO2 (centres undefined)	WT yeast gro inh 60 (no result: INS promoter inh, ROMK primary)
CCCCCC1(C)NC(=S)N(c2ccccc2)N1 (centres undefined)	Lmaj promast 53 (no result: Insulin prom up)
O=C(CSc1nc2ccccc2s1)NCc1ccc2c(c1)OCO2	none (no result: ROMK primary)
Cc1ccc(S(=O)(=O)CC#CCOC(=O)c2ccc([N+](=O)[O-])cc2)cc1	Lmaj promast 100 (no result: ROMK primary)
OCCCN1CCN(CCOc2ccccc2-c2ccccc2)CC1	none (no result: Cl transport mod)
CCOc1ccccc1OCCNC1CCCC1	none
Cc1ccc(-n2c(N)c(S(=O)(=O)c3ccccc3)c3nc4ccccc4nc32)cc1	Lmaj promast 57.2 (no result: INS promoter inh, Insulin prom up)
COc1cc(C(=O)NCCc2c[nH]c3ccccc23)ccc1OCc1c(C)noc1C	none
O=C(CCNc1ccc(Br)cc1)c1cccc([N+](=O)[O-])c1	Lmaj promast 88 (no result: INS promoter inh)
Cc1ccc(C(=O)NC(C(=O)Nc2cccc(S(N)(=O)=O)c2)C(C)C)cc1 (centres undefined)	none (no result: INS promoter inh, Lmaj promast, ROMK primary, WT yeast gro inh)
CC(C)c1onc(C(=O)NC2CCCC2)c1[N+](=O)[O-]	none
CCN1c2ccccc2-c2nc3ccccc3n2C1c1cccs1 (centres undefined)	Lmaj promast 96, WT yeast gro inh 64
COc1ccc(C2=C(Nc3ccc(C)cc3)c3ccccc3C2=O)cc1	Lmaj promast 64
Cc1cccc(N2CCN(C(=O)C(C)C)CC2)c1C	INS promoter inh 79 (no result: ROMK primary)
O=C1CN(C(=O)CSc2nc3ccccc3c(=O)n2Cc2ccc(F)cc2)c2ccccc2N1	Cl transport mod 19 (no result: ROMK primary)
O=C(O)c1ccc(-c2ncc[nH]2)cc1	INS promoter inh 80
CC1(C)C2CCC1(C)C(OC(=O)CC(=O)O)C2 (centres undefined)	WT yeast gro inh 63.7 (no result: Insulin prom up)
COCCN(CCOC)C(=O)c1cc2sc3ccccc3c2s1	none (no result: Cl transport mod)
CCN(CC)c1ccc(-c2nn3c(-c4ccccc4OC)nnc3s2)cc1	Insulin prom up inconclusive, ROMK primary 3.9 (no result: INS promoter inh)
O=C(CCN1C(=O)/C(=C\c2cccs2)SC1=S)NC1=NCCS1	WT yeast gro inh 76 (no result: ROMK primary)
Cc1nonc1C(=O)N/N=C/c1ccc([N+](=O)[O-])o1	Lmaj promast 94 (no result: INS promoter inh)
Cc1ccc2nc(/C(C#N)=C\c3ccc(Oc4ccc([N+](=O)[O-])cn4)cc3)[nH]c2c1	Lmaj promast 99
Cc1ccccc1NC(=O)CNC(=O)c1ccc(C(F)(F)F)cc1	Lmaj promast 62
CCOc1cc(/C=C/c2nc3ccccc3s2)ccc1OCC(=O)N1CCOCC1	none (no result: Insulin prom up)
C[C@@H](O)C1NC(=O)[C@H](CCCCN)NC(=O)c2cc([N+](=O)[O-])cc(F)c2NCCCC[C@@H](C(N)=O)NC1=O (some centres undefined)	none
O=C(COc1ccc2ccccc2c1)Nc1ccc(Cc2ccncc2)cc1	none (no result: ROMK primary)
Cc1cc(C)c2cc(CN(CCO)C(=O)Nc3ccc(F)cc3)c(=O)[nH]c2c1	none (no result: Insulin prom up, ROMK primary)
CCOc1ccc(NS(=O)(=O)c2cc(OC)ccc2OC)cc1	none (no result: Cl transport mod)
Cc1nn(C(=O)c2ccco2)c(C)c1Br	INS promoter inh 67 (no result: Insulin prom up)
CCC(c1nnnn1C1CCCCC1)N1CCN(C2CCCC2)CC1 (centres undefined)	Lmaj promast 65 (no result: INS promoter inh, ROMK primary)
CCc1nn2cc(C(=O)c3cc(C)ccc3O)cnc2c1-c1ccc(F)cc1	none (no result: ROMK primary)
Cc1ccccc1NS(=O)(=O)c1cc(C(=O)Nc2cccc([N+](=O)[O-])c2)ccc1C	Lmaj promast 72.1 (no result: INS promoter inh)
COc1cccc(NC(=O)C(=S)NC2CCCCC2)c1	WT yeast gro inh 58.8 (no result: INS promoter inh, ROMK primary)
Cc1ccc2nc(-c3cccc(S(=O)(=O)N(C)C)c3)cn2c1	none (no result: INS promoter inh, WT yeast gro inh)
CC1CN(C(=O)CSc2nnc3c(Cl)cc(Cl)cn23)CC(C)O1 (centres undefined)	none (no result: Cl transport mod, ROMK primary)
CCOC(=O)c1cnc(-c2ccccc2)nc1N	INS promoter inh 95
CC(=O)Nc1cccc(C(=O)/C=C/c2ccc(Br)cc2)c1	Lmaj promast 100 (no result: ROMK primary)
CC(=O)Nc1cccc(N(C(=O)C2COc3ccccc3O2)C(C(=O)NC2CCCCC2)c2cn(C)nc2C)c1 (centres undefined)	none (no result: ROMK primary)
CCc1ccc(N2C(=O)Cc3c2nc(N)c(C#N)c3N)cc1	none (no result: Insulin prom up)
CCOC(=O)C1=C(N)Oc2cc(O)ccc2C1c1cccnc1 (centres undefined)	Lmaj promast 92
Cc1ccc(C(=O)Cn2nnc3ccccc32)cc1[N+](=O)[O-]	none (no result: INS promoter inh, Lmaj promast, ROMK primary, WT yeast gro inh)
Cc1sc2nc(-c3cccnc3)nc(Cl)c2c1-c1ccccc1	Lmaj promast 61.0
N#C/C(=C\c1ccc([N+](=O)[O-])o1)c1nc2ccccc2[nH]1	Insulin prom up inconclusive, Lmaj promast 100 (no result: INS promoter inh, ROMK primary)
CCC1CCCCN1c1nc(-c2ccncc2)nc2ccccc12 (centres undefined)	Lmaj promast 94.7
Cc1cccc(NC(=O)C2Cc3ccccc3CN2C(=O)OCc2ccccc2)c1C (centres undefined)	Lmaj promast 98
Cc1ccc(C(O)P(=O)(OCc2ccccc2)c2ccc(N(C)C)cc2)cc1 (centres undefined)	none (no result: INS promoter inh, Lmaj promast, ROMK primary, WT yeast gro inh)
O=C(CSc1cccc[n+]1[O-])CSc1cccc[n+]1[O-]	Lmaj promast 99 (no result: INS promoter inh)
COc1cc(S(=O)(=O)n2nnc3ccccc32)c(OC)cc1Cl	ROMK primary -2.3 (no result: Insulin prom up)
COc1cccc(/C=N/NC(=O)c2ccc(N(C)S(=O)(=O)c3ccccc3)cc2)c1OC	none (no result: Insulin prom up)
COc1ccc(OC)c(S(=O)(=O)n2nnc3cc(Cl)ccc32)c1	none (no result: INS promoter inh, Insulin prom up)
Cc1ccc(OCCCNC2CCCC2)cc1	none (no result: INS promoter inh, Insulin prom up, ROMK primary)
O=C1CCCC2=C1C1(CCCCC1)N=C(Nc1nc3ccccc3s1)N2	none
CCCNS(=O)(=O)c1ccc(CCC(=O)N2CCN(c3ccc(F)cc3)CC2)cc1	Lmaj promast 57
CCCOC(=O)C1=C(C)NC2=C(C(=O)CC(C)(C)C2)C1c1cccnc1 (centres undefined)	Lmaj promast 90
CCOC(=O)C1(CC2CCCCO2)CCN(Cc2cc3ccccc3[nH]2)CC1 (centres undefined)	Lmaj promast 67 (no result: ROMK primary)
CC(C)Oc1ccc(C(CC(=O)N(C)CCC#N)c2ccc(F)cc2)cc1 (centres undefined)	Lmaj promast 52.8
O=c1cc(CSc2nnc(-c3cccnc3)n2-c2ccccc2F)nc2sccn12	none (no result: ROMK primary)
Cc1nc2ccccc2n2c(O)c(CC(=O)O)cc12	none (no result: INS promoter inh, ROMK primary)
O=C(CN1CCOc2ccccc21)NC1CCN(Cc2ccccc2)CC1	Lmaj promast 77.8 (no result: INS promoter inh, Cl transport mod, ROMK primary)
Cc1cc(C)nc(Sc2ccc3nnnn3n2)n1	none (no result: INS promoter inh)
O=C(CCn1c(=O)sc2ccccc21)NCc1cccs1	none (no result: ROMK primary)
C=CCSc1nc(C)c(CCC(C)C)c(=O)[nH]1	none (no result: INS promoter inh, ROMK primary)
COc1ccccc1CNC(=O)c1ccccc1OCc1ccc(F)cc1	WT yeast gro inh 67.3 (no result: ROMK primary)
CCCCCCCOC(=O)c1nc(Cl)c(Cl)c(N)c1Cl	WT yeast gro inh 85.3 (no result: ROMK primary)

Screening results from PubChem.
